Laboratory results published in PubChem BioAssay (NCATS).
Records with an inconclusive call do not appear. Unmarked numbers belong to inactive results. Calls of active or inactive are those of the source. The call rests on the fitted dose curve; in most records, active means well fitted inhibition curve with a large enough effect; inconclusive means small, poorly fitted or top-dose-only effect; inactive means flat fitted curve, though single readings scatter.

Tested on: ECU
Assay: qHTS profiling for inhibitors of Plasmodium falciparum proliferation (AID 504749);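 further: 0% = DMSO vehicle and full inhibition = artemisinin control; nearly all actives have a fitted effect of over 60% in size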
Conditions: P. falciparum in erythrocytes, SYBR Green DNA, 72 h; series mostly up to 28.7 µM; activity, negative = inhibition: at the top concentration
Procedure, shortened: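 Each compound contacts P. falciparum-infected red blood cells for 72 h at 37 C; lysis buffer (Tris, EDTA, saponin, Triton X, SYBR Green I) is added and fluorescence measured next morning; values normalized to controls.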

Compared with `Cc1cccc(C)c1OCC(C)N` (stereo not given), `CN(C)CCC(c1ccccc1)c1ccccn1` (stereo not given) is higher in “activity, negative = inhibition” value: -10.5% for the first, 8.34% for the second.

First: CC1(C)O[C@H]2C[C@@H]3[C@H]4CCC5=CC(=O)C=C[C@]5(C)[C@@]4(F)[C@@H](O)C[C@]3(C)[C@]2(C(=O)CO)O1
Second: CC(=O)O[C@]1(C(C)=O)CC[C@H]2[C@@H]3C=C(Cl)C4=CC(=O)[C@@H]5C[C@@H]5[C@]4(C)[C@H]3CC[C@@]21C
The “activity, negative = inhibition” value of the first is lower: -11.3% for the first, -1.85% for the second.

Compared with `CC(=O)c1ccc(S(=O)(=O)NC(=O)NC2CCCCC2)cc1`, `O=C(NCCN1CCOCC1)c1ccc(Cl)cc1` is higher in “activity, negative = inhibition” value: -0.5% for the first, 13.3% for the second.

Going from `CC(=O)N[C@@H](CS)C(=O)O` to `Cc1cnc(C(=O)O)c[n+]1[O-]`, the “activity, negative = inhibition” value falls from 11.7% to 10.3%.

Going from `O=C1NC(=O)C(c2ccccc2)(c2ccccc2)N1` to `O=C(O)c1cc(-c2ccccc2)nc2ccccc12`, the “activity, negative = inhibition” value falls from 13.2% to 12.9%.

Compared with `O=C1NCC2(CCN(CCc3ccccc3)CC2)O1`, `O=C(O)Cc1cccc2ccccc12` is higher in “activity, negative = inhibition” value: -1.64% for the first, 4.06% for the second.

Compared with `NC(N)=Nc1nc(CSCC/C(N)=N/S(N)(=O)=O)cs1`, `CCCCCN(C)CCC(O)(P(=O)(O)O)P(=O)(O)O` is higher in “activity, negative = inhibition” value: 3.68% for the first, 4.02% for the second.

Going from `NCCS` to `C[C@@H](O)[C@H]1C(=O)N2C(C(=O)O)=C(S[C@@H]3CN[C@H](C(=O)N(C)C)C3)[C@H](C)[C@H]12`, the “activity, negative = inhibition” value rises from 7.4% to 11.2%.

Compared with `COc1ccc(Cc2nccc3cc(OC)c(OC)cc23)cc1OC`, `CC(=O)CCCCn1c(=O)c2c(ncn2C)n(C)c1=O` is lower in “activity, negative = inhibition” value: 0.316% [at 12.8 µM] for the first, 0.114% [at 12.8 µM] for the second.

With `COc1ccccc1N1CCN(CCCNc2cc(=O)n(C)c(=O)n2C)CC1` the Potency was “inactive”.
For `CCN(CC)C(=O)c1ccc(O)c(OC)c1`, the Potency was “inactive”.
